Among the data in PubChem BioAssay are z-score and composite z-score values, retold here.

The source made the active and inactive calls. Unless noted, the rule behind the calls is not given here.

A short description of assay [1]: compound effects on lung adenocarcinoma cell viability – A549, calcein-AM fluorescence, 48 h, basal, profiling panel (AID 1162). Note: test concentration not given here. To be noted: higher = more signal.
Assay [2] can be described thus: compound effects on differentiated 3T3-L1 adipocyte viability – cell-based, 3T3-L1 adipocytes, calcein-AM fluorescence, 48 h, basal, profiling panel (AID 1163). Note: test concentration not given here. To be noted: 3T3-L1 adipocytes viability, higher = more signal.
Assay [3] can be described thus: compound effects on hepatocellular carcinoma cell viability – HepG2, calcein-AM fluorescence, 48 h, basal, profiling panel (AID 1164). Note: test concentration not given here. To be noted: higher = more signal.
The nature of assay [4]: compound effects on multiple myeloma cell viability – MM1S, calcein-AM fluorescence, 48 h, basal, profiling panel (AID 1165).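 Note: viability of MM1S multiple myeloma cells under basal unstimulated conditions; test concentration not given here.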 To be noted: higher = more signal.
Assay [5] can be described thus: calcein-AM signal in unstimulated myeloma cells – cell-based, calcein-AM fluorescence, 48 h, PK04 Diversity Set, profiling panel (AID 1166).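 Note: cells grown under basal conditions without added stimulus; test concentration not given here.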 To be noted: RPMI8226 myeloma viability, higher = more signal.
The nature of assay [6]: JC-1 mitochondrial signal, unstimulated HepG2 cells – cell-based, JC-1 fluorescence, 24 h, 100 nL compound, profiling panel (AID 1167). Note: test concentration not given here. To be noted: HepG2 mitochondrial potential, higher = more signal.
Assay [7] is described as follows: JC-1 mitochondrial signal, unstimulated adipocytes – cell-based, JC-1 fluorescence, 3T3-L1 adipocytes, 24 h, 100 nL compound, profiling panel (AID 1168). Note: test concentration not given here. To be noted: JC-1 mitochondrial fluorescence, higher = more signal, called active from +8 up or from −8 down.
Assay [8] in a line: JC-1 mitochondrial signal, unstimulated myeloma cells – cell-based, JC-1 fluorescence, RPMI8226, 24 h, 100 nL compound, profiling panel (AID 1169). Note: test concentration not given here. To be noted: JC-1 mitochondrial potential fluorescence, higher = more signal.
Assay [9] can be described thus: JC-1 mitochondrial signal, unstimulated MM1S myeloma – cell-based, JC-1 fluorescence, 24 h, 100 nL compound, profiling panel (AID 1170). Note: test concentration not given here. To be noted: MM1S mitochondrial potential, higher = more signal.
Assay [10] can be described thus: resazurin metabolic signal in A549 cells – cell-based, resazurin fluorescence, 24 h, PK04 Diversity Set, profiling panel (AID 1171). Note: test concentration not given here. To be noted: A549 viability, higher = more signal, called active from +8 up or from −8 down.
Assay [11] is described as follows: resazurin metabolic signal in HepG2 cells – cell-based, resazurin fluorescence, 24 h, PK04 Diversity Set, profiling panel (AID 1172). Note: test concentration not given here. To be noted: HepG2 viability, higher = more signal.
A short description of assay [12]: budding yeast growth changes without added modifier – OD600, strain BY4716, 24 h, basal condition, primary screen (AID 1173). To be noted: S. cerevisiae BY4716 growth, OD600, 24 h; higher = more signal, called active from +8 up or from −8 down.
The nature of assay [13]: viability profiling in MM1S myeloma cells – cell-based, resazurin fluorescence, basal, 24 h, PK04 Diversity Set, profiling panel (AID 1174). Note: test concentration not given here. To be noted: higher = more signal, called active from +8 up or from −8 down.
Assay [14] deals with Dihydroorotate dehydrogenase (quinone), mitochondrial (Plasmodium falciparum (isolate 3D7)) (UniProt Q08210). The assay can be described thus: inhibition of P. falciparum DHODH – biochemical, C-terminal His tag, absorbance 600 nm, primary screen (AID 1175).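 Note: recombinant parasite enzyme with a five histidine tag at its C terminus; test concentration not given here.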 To be noted: PfDHODH enzyme, DCIP absorbance 600 nm; higher = more signal, called active from +8 up or from −8 down.
Assay [15] in a line: inhibition of PAO1 biofilm formation – strain PAO1, LB-PBS medium, absorbance 600 nm, primary screen (AID 1176). Note: test concentration not given here. To be noted: P. aeruginosa PAO1 growth/biofilm, A600, 12 h; higher = more signal.
Assay [16] can be described thus: growth modulation of vineyard yeast isolate – strain RM11-1a, OD600, basal, 24 h, primary screen (AID 1177).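 Note: cultures grown under basal conditions with no added stressor; test concentration not given here.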 To be noted: S. cerevisiae RM11-1a growth, OD600, 24 h; higher = more signal, called active from +8 up or from −8 down.
A short description of assay [17]: growth of efflux-deficient E. coli DRC39 – strain DRC39, OD650, 24 h, E. coli filamentation inducers, primary screen (AID 1178).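 Note: growth measured as culture turbidity by optical density at 650 nm; test concentration not given here.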 To be noted: E. coli DRC39 acrAB, higher = more signal, called active from +8 up or from −8 down.
Assay [18] can be described thus: growth of efflux-deficient E. coli DRC39 – strain DRC39, OD650, 48 h, E. coli filamentation inducers, primary screen (AID 1179).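 Note: screen aims at cell division blockers that make cells filament.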 To be noted: E. coli DRC39 delta-acrAB growth, higher = more signal, called active from +8 up or from −8 down.
A short description of assay [19]: viability profiling in RPMI8226 myeloma cells – cell-based, resazurin fluorescence, basal, 24 h, PK04 Diversity Set, profiling panel (AID 1180).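 Note: RPMI8826 multiple myeloma cell line at 5000 cells per well; test concentration not given here.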 To be noted: higher = more signal.
Assay [20] deals with E3 ubiquitin-protein ligase XIAP (Homo sapiens) (UniProt P98170). The assay can be described thus: small molecules binding XIAP protein – biophysical, small-molecule microarray, fluorescence 635 nm, primary screen (AID 1181).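 Note: score merges 667 nm emission and signal to noise over triplicate slides.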 To be noted: higher = more signal.
Sequence of E3 ubiquitin-protein ligase XIAP (Homo sapiens) (P98170 whole entry, looked up): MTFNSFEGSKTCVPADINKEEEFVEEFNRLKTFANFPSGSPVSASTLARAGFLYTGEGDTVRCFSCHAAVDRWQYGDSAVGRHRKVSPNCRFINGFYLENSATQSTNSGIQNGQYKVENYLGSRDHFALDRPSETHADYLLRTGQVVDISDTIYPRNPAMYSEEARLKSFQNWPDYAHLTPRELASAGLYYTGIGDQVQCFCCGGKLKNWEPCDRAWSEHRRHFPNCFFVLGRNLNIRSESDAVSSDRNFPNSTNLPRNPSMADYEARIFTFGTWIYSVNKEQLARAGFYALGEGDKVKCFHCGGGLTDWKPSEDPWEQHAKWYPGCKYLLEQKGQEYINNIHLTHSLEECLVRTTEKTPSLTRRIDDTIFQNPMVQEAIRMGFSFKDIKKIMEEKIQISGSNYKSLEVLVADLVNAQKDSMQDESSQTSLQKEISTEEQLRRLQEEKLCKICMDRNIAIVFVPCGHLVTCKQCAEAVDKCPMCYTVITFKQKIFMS

Sequence of Dihydroorotate dehydrogenase (quinone), mitochondrial (Plasmodium falciparum (isolate 3D7)) (Q08210 whole entry, looked up): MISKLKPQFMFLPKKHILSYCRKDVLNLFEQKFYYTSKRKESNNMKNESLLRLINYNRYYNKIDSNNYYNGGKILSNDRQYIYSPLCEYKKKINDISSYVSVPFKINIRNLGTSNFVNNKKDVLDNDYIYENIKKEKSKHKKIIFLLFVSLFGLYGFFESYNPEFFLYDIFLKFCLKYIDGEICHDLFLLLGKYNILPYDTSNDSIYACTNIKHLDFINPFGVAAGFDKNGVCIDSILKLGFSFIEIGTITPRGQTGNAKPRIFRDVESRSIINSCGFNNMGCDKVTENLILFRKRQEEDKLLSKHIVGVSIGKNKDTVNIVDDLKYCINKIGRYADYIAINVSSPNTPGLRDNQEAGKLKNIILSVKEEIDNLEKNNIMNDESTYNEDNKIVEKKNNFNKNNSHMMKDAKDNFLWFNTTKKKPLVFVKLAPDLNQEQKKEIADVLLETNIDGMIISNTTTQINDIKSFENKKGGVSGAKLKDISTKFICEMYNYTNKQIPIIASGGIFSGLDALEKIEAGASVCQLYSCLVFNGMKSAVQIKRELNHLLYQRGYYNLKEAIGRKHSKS

For `CC(C)(C)N1C(=O)[C@H]2[C@H]3[C@H](O)[C@H](O)CC(=NNC(=O)OCc4ccccc4)[C@@H]3CC[C@H]2C1=O`, the z-score was 0.193 in [1]; -0.166 in assay [2]; -0.289 in assay [3]; 0.0671 in assay [4]; 0.489 in assay [5]; -0.813 in assay [6]. The z-score in assay [7] was -0.323 (inactive); in assay [8] it was -0.368; in assay [9], -0.368; in assay [10], -0.548 (inactive); in assay [11] it was -0.169; in [12] it was 0.216 (inactive). Moreover, the z-score in assay [13] is -0.484 (inactive); in [15] it was -0.413 (inactive); in assay [16], -0.168 (inactive); in [17], 0.223 (inactive); in assay [18], 0.342 (inactive); in [19], -0.376. The composite z-score in assay [14] was -0.111 (inactive); in [20], -0.102.

`C[C@H]1CC[C@@H](C(=O)O)N[C@@H]1c1cccc(N2CCCC2=O)c1`: the z-score is 0.594 in assay [1]; -0.115 in [2]; 0.652 in [3]; 0.149 in assay [4]; -1.12 in assay [5]; 1.66 in assay [6]. Further, the z-score in assay [7] is 0.574 (inactive); in [8], 0.468; in assay [9] it was -0.436; in assay [10], 0.0065 (inactive); in assay [11] it was 0.672; in assay [12], -0.281 (inactive). Also, the z-score in assay [13] is -0.0691 (inactive); in [15] it was -0.163 (inactive); in [16] it was 0.765 (inactive); in assay [17], 0.968 (inactive); in [18], 0.215 (inactive); in assay [19], -0.652. In addition, the composite z-score in [14] was 0.552 (inactive); in assay [20] it was 0.0909.

As for `CC(C)(C)N1C(=O)[C@H]2[C@@H]3C(=CC[C@H]2C1=O)C(=O)[C@H]1O[C@H]1[C@H]3O`, the z-score was -2.32 in [1]; -3.02 in assay [2]; -4.31 in assay [3]; -3.19 in [4]; -3.9 in assay [5]; 2.38 in assay [6]. Also, the z-score is 2.29 (inactive) in [7]; -0.787 in [8]; -2.59 in [9]; -3.43 (inactive) in [10]; -4.22 in assay [11]; -4.73 (inactive) in assay [12]. Further, the z-score was -7.59 (inactive) in assay [13]; -0.331 (inactive) in assay [15]; -3.03 (inactive) in assay [16]; -0.662 (inactive) in assay [17]; -0.613 (inactive) in assay [18]; -5.04 in assay [19]. The composite z-score in assay [14] was -2.71 (inactive); in [20], -0.178.

In the case of `CON=C(C)CCC(=O)OC[C@H]1O[C@H](C#Cc2ccccc2)C=C[C@@H]1Oc1ccc(C)cc1`, the z-score in assay [1] is -0.631; in assay [2] it was 0.0995; in assay [3] it was -3.1; in [4], -2.99; in [5], -3.96; in assay [6] it was -0.712. The z-score is -0.73 (inactive) in assay [7]; -0.5 in assay [8]; -0.373 in [9]; 0.216 (inactive) in [10]; -0.118 in assay [11]; -0.944 (inactive) in [12]. Further, the z-score in [13] was -0.642 (inactive); in assay [15], 0.298 (inactive); in [16], 0.888 (inactive); in assay [17], 0.556 (inactive); in assay [18] it was -1.88 (inactive); in assay [19], -0.549. The composite z-score in [14] was 0.444 (inactive); in [20], 0.289.

On to `COC(=O)CC=C[C@@H](C)[C@@H](C=NOC[C@@H](O)[C@H]1O[C@@H]2OC(C)(C)O[C@@H]2[C@H]1O)OC`, for which the z-score was 0.218 in [1]; 0.0495 in assay [2]; 0.0068 in [3]; -0.952 in assay [4]; 0.216 in [5]; 0.103 in [6]. Also, the z-score is -0.637 (inactive) in [7]; -0.199 in assay [8]; 0.781 in assay [9]; -0.743 (inactive) in assay [10]; -0.904 in assay [11]; -0.385 (inactive) in [12]. Also, the z-score in [13] was -0.311 (inactive); in [15] it was -0.525 (inactive); in assay [16] it was 0.442 (inactive); in assay [17], 0.404 (inactive); in assay [18], 0.493 (inactive); in assay [19], -1.51. The composite z-score in assay [14] is 0.757 (inactive); in assay [20] it was -0.158.

As for `O=C1CCCC=C1C(O)COCc1ccccc1` (stereo not given), the z-score in assay [1] was 0.384; in assay [2], -1.41; in assay [3], -1.13; in assay [4] it was -0.265; in assay [5] it was 0.729; in [6], -0.143. For the same compound, the z-score in assay [7] is -0.649 (inactive); in assay [8], 0.728; in assay [9] it was -0.0651; in assay [10], 0.0235 (inactive); in assay [11] it was -0.178; in assay [12], -0.971 (inactive). The z-score in assay [13] was -0.155 (inactive); in assay [15], 0.402 (inactive); in assay [16], 0.902 (inactive); in assay [17], -0.227 (inactive); in assay [18], -0.477 (inactive); in assay [19] it was 0.13. Moreover, the composite z-score in [14] is 0.438 (inactive); in assay [20], -0.02.

For the compound `CC(C)=CCCC(C)=CCON=C1C[C@@H](O)[C@@H](O)[C@@H]2[C@@H]3C(=O)N([C@@H](C)c4ccccc4)C(=O)[C@@H]3CC[C@@H]12`, the z-score in assay [1] was -0.412; in assay [2], 0.934; in assay [3], -0.341; in [4], 0.176; in [5], -0.249; in assay [6], -0.781. In addition, the z-score in [7] was -0.598 (inactive); in assay [8] it was 0.0813; in [9], 0.114; in [10] it was -0.21 (inactive); in [11], -0.243; in assay [12] it was 0.408 (inactive). The z-score in [13] is -0.32 (inactive); in assay [15], 0.283 (inactive); in [16] it was -0.471 (inactive); in [17], -0.464 (inactive); in [18] it was -0.131 (inactive); in [19], -0.249. In addition, the figures for the composite z-score in [14] and in [20] were -0.0515 (inactive) and -0.0476, respectively.

In the case of `CCOC(=O)[C@H](CC(C)C)NC(=O)CCC1CC(OC(=O)NCc2ccc3c(c2)OCO3)CC2(CCCC(COC(=O)NCc3ccccc3)O2)O1` (stereo not given in full), the z-score in assay [1] is -0.547; in assay [2] it was -0.654; in assay [3], -1.38; in assay [4] it was -3.45; in assay [5], -1.58; in assay [6] it was -0.439. Besides, the z-score in assay [7] is 0.195 (inactive); in [8], 0.0575; in assay [9] it was 0.277; in assay [10], 1.06 (inactive); in assay [11], 1.32; in assay [12], 0.918 (inactive). Besides, the z-score was 0.624 (inactive) in [13]; -0.282 (inactive) in [15]; 1.26 (inactive) in assay [16]; 0.533 (inactive) in assay [17]; -0.0559 (inactive) in [18]; 0.836 in assay [19]. Moreover, the composite z-score was -0.047 (inactive) in [14] and 0.0727 in [20].

Take `CCN(CC)CC(O)CN1CCCCc2nc(C)c(C)cc21` (stereo not given): the z-score in assay [1] was -0.0127; in assay [2], -0.054; in [3], 0.776; in [4] it was 0.288; in assay [5], 0.378; in assay [6], 0.68. The z-score in assay [7] was 0.109 (inactive); in [8], 0.316; in assay [9], -0.989; in assay [10] it was 0.985 (inactive); in assay [11], -0.148; in [12], -0.571 (inactive). Besides, the z-score was 0.423 (inactive) in assay [13]; 0.711 (inactive) in [15]; -1.48 (inactive) in assay [16]; 0.721 (inactive) in assay [17]; 0.0142 (inactive) in assay [18]; 0.259 in assay [19]. For the same compound, the composite z-score in assay [14] was -2.78 (inactive); in assay [20], -0.271.
